LDHA block: qHTS assay for inhibitors of human lactate dehydrogenase; L-lactate dehydrogenase A chain (Homo sapiens), P00338; purified LDHA, NADH/diaphorase-resazurin fluorescence; active compounds read low; activity change, % (values are at about 110 or 230 µM); 480,000 compounds, 0.15% hits; AID 1347041, 2019; in the data active = activity change below about -30%; inconclusive = mostly about -25% to -30%;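 also: plate controls were DMSO wells for no effect and wells without enzyme for full effect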
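Resorufin fluorescence (ex540/em590), read at 0 and 20 min after diaphorase/resazurin addition, reports the NADH left after a 5 min room-temperature reaction of 2 nM human LDH5 with 0.06 mM NADH and 0.2 mM pyruvate.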
PTHR1 ag: qHTS for PTHR1 Agonists: Primary Screen; Potency, µM (top dose mostly 115 µM), inactives show top-dose activation, actives largely listed as activators; HEK293 GP2 PTHR1 cells, GloSensor cAMP luminescence, 1 h; 410,000 compounds, 0.075% hits; Parathyroid hormone/parathyroid hormone-related peptide receptor (Homo sapiens), Q03431; also: potency is read from the fitted curve at half-maximal effect; nearly all actives have a fitted effect of over 55% in size
Target sequence (Q03431 whole entry, looked up): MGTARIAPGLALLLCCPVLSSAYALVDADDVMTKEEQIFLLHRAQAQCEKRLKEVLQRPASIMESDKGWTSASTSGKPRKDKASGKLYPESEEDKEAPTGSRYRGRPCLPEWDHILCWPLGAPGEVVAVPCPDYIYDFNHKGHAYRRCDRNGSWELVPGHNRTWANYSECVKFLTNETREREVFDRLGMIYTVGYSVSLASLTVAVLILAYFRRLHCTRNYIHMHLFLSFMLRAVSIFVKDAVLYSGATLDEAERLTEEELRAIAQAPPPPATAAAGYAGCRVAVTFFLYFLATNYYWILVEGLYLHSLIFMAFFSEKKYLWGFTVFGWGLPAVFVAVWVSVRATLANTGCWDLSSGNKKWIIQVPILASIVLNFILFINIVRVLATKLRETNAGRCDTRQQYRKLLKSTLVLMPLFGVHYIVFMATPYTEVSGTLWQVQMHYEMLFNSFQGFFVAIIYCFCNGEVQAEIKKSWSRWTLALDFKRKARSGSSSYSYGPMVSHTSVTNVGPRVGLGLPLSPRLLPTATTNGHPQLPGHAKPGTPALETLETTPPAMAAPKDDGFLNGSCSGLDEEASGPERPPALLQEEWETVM
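HEK-293-derived GP2 cells expressing PTHR1 and a GloSensor cAMP reporter, 3,000/well, plated overnight, given luciferin plus IBMX (each 0.5 mM as added) for 1 h at 37 °C, then compound for 1 h at 37 °C. Luminescence was read after 15 min at room temperature.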
Abeta rescue: qHTS for compounds that reverse cellular toxicity of Amyloid beta (A-beta) peptide in yeast: Primary Screen; yeast expressing A-beta42, growth rescue, OD600, 48 h; response scale: 0% DMSO, 100% iron-clioquinol control; Potency, µM (titrated, usually from 46.1 µM), actives largely listed as activators; 410,000 compounds, 0.063% hits; also: potency is read from the fitted curve at half-maximal effect; nearly all actives have a fitted effect of over 55% in size
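Growth rescue measured by 600 nm absorbance after 48 h yeast culture at 30 C with compound. Values normalized between DMSO and an equimolar ferric chloride plus clioquinol control.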
aSyn rescue: qHTS of alpha-syn Inhibitors. Yeast expressing alpha-synuclein, growth rescue, BacTiter-Glo, 24 h. Potency, µM (doses to about 46.1 µM), without a hit: at the top dose growth rescue (activation), hits mostly activators. 370,000 compounds, 0.14% hits. AID 652106, 2013; also: potency is read from the fitted curve at half-maximal effect; % of control where 0% means no effect; nearly all actives have a fitted effect of over 65% in size
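Galactose-induced alpha-syn yeast (OD600=0.02, raffinose-pregrown) + pinned cpd, 24 hr, 30 deg C; growth by BacTiter-Glo luminescence. Growth restoration scores as activation.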
FUS suppressor: qHTS for Suppressors of FUS Proteinopathy: Primary screen using FUS-linked yeast assay. S. cerevisiae FUS-expressing, growth rescue, OD600, 24 h. Potency, µM (doses to about 76.6 µM), actives largely listed as activators. 390,000 compounds, 0.24% hits. AID 1347120, 2019;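 also: potency is read from the fitted curve at half-maximal effect; plate controls were DMSO vehicle for no effect and reference control for full effect; nearly all actives have a fitted effect of over 55% in size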
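Compound concentration series was pinned onto galactose-induced FUS-expressing yeast seeded at OD 0.005. Plates sat 24hr at 30C; absorbance at 600 nm gave growth. DMSO served as background control.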
TDP-43 yeast inh: qHTS of TDP-43 Inhibitors. TDP-43 expressing yeast growth rescue, BacTiter-Glo, 24 h. Potency, µM (highest dose often 46.1 µM), inactives show at the highest dose growth rescue (activation), actives largely listed as activators. 410,000 compounds, 1.8% hits. AID 652104, 2013; also: potency is read from the fitted curve at half-maximal effect; % of control where 0% means no effect; nearly all actives have a fitted effect of over 50% in size
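Yeast cells expressing TDP-43 under galactose induction are exposed to compounds for 24 hr at 30 deg C. BacTiter-Glo luminescence measures growth, so protective compounds score as activators.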
* hit, by the source's call; i = inactive; ? = inconclusive; . = not tested or not shown; [ ] = dose if it differs, or a comment. Shown are actives, neighbours in structure and some others; about 1.9% of the full set was active somewhere. Unless noted, calls follow the shape of the dose curve; as a rule, active = well fitted curve in the direction sought with a large enough effect; inconclusive = small, poorly fitted or top-dose-only effect, or another doubt; inactive = no such curve, though single readings can be large; an effect the other way counts as inactive or inconclusive.

SMILES	LDHA block	PTHR1 ag	Abeta rescue	aSyn rescue	FUS suppressor	TDP-43 yeast inh
COc1cc2c(C(=O)N3CCN(c4cccc(C(F)(F)F)c4)CC3)cn(CC(C)C)c(=O)c2cc1OC	6	3%	i	.	22µM*	?
CNC(=O)CN(C)C(=O)CCc1ncc(-c2ccccc2F)o1	-4	.	.	.	.	.
Cc1cccc(N2CCN(C(=O)c3ccc(CNS(=O)(=O)c4ccc5ccccc5c4)cc3)CC2)c1	2	.	.	.	.	.
O=C(O)c1cc(NCc2ccc(OCc3ccccc3)cc2)ccc1N1CCOCC1	8	.	.	.	.	.
C=CCC[C@@H](Cc1ccc(F)cc1)C(=O)OC[C@@H]1CCCN1C(=O)[C@@H](CC=C)CC(=O)N(CCO)Cc1ccccc1	5	-45%	i	-1%	20µM*	-5%
CCOc1cccc(/C=C2\NC(=O)NC2=O)c1O	5	.	.	.	.	.
CCCOc1ccc(OCC(=O)NC2CCc3ccccc32)cc1 (stereo not given)	3	.	.	.	.	.
CC1(C(=O)NS(=O)(=O)c2ccc(C#N)cc2)CCN1C(=O)C1(c2ccc(Cl)cc2)CCC1 (stereo not given)	-9	-19%	i	-4%	i	24%
COC(=O)c1ccccc1NC(=S)NC(=O)c1ccc(C)cc1	-1	i	i	-18%	.	20µM*
COC(=O)c1ccccc1NC(=O)Cc1nc(-c2ccc(OC)cc2)no1	-7	50µM*	i	.	i	-25%
CCn1c(=O)c(-c2cc(=O)[nH][nH]2)c(O)c2ccccc21	8	i	i	-1%	32µM*	-4%
COc1cc(/C=C(/C#N)c2ccccc2)ccc1Oc1ccc([N+](=O)[O-])cn1	-2	-2%[57.5 µM]	i	0%	i	-3%
CCc1nc(N2CCN(C(=O)c3ccccc3)CC2)c(C#N)c2c1COC(C)(C)C2	6	i	i	8%	i	20µM*
Nc1nc(Nc2ccccc2F)sc1C(=O)c1ccccc1	1	-9%	?	-17%	i	22µM*
CCCCC(=O)NC(c1cccs1)c1cc(Cl)c2cccnc2c1O (stereo not given)	3	i	?	22µM*	i	0%
COC(=O)[C@]12C[C@H](CC(=O)N3CCOCC3)C(=O)N(Cc3cccc4ccccc34)C1=C[C@H](C(C)(C)C)O[C@@H]2C	.	.	.	.	22µM*	.
CCCCSc1nc(-c2ccc(OC)cc2)ccc1C#N	-1	-47%	i	4%	i	-3%
CCOC(=O)c1cc(C(O)(C(F)(F)F)C(F)(F)F)c(N)o1	2	.	.	.	.	.
COc1ccc(Cn2nc3n(c2=O)-c2ccccc2OC3)cc1	-6	-4%	i	.	i	14µM*
COc1ccc2c(c1)/C(=N/OC(=O)c1cccs1)CCC2	-8	i	i	1%	i	?
O=C(Nc1ccccc1)C1CCN(C(=O)c2nn(-c3ccccc3)c(=O)c3ccccc23)CC1	0	.	.	.	.	.
CC(=O)n1c2c(c3ccccc31)OC(N)=C(C#N)C2c1ccc(C(C)C)cc1 (stereo not given)	3	i	i	20µM*	i	1%
CCCCCCCCn1cc(C(C)=O)c(=O)[nH]c1=O	-14	i	i	6%	i	13µM*
O=C(O)CCCc1c(-c2ccccn2)[nH]c2ccc(Cl)cc12	4	.	.	.	.	.
Cc1ccc(NC(=O)C2CCCCC2)cc1Cl	1	.	.	.	.	.
SMILES	LDHA block	PTHR1 ag	Abeta rescue	aSyn rescue	FUS suppressor	TDP-43 yeast inh
CN(C)c1ccc(/C=N/NC(=O)C(c2ccccc2)c2ccccc2)cc1	11	.	.	.	.	.
O=C(COc1ccc(Cl)cc1Cl)OCC(=O)c1ccc(Br)cc1	-6	.	.	.	.	.
CCOC(=O)c1ccc(NC(=S)NC(=O)C2CCCC2)cc1	-1	-15%	?	4%	i	0%
O=C(COc1ccccc1)Nc1nc(-c2cccnc2)cs1	-6	-45%	i	-8%	?	10µM*
O=C1c2ccccc2NC(c2c(Cl)cccc2Cl)N1Cc1ccccc1 (stereo not given)	0	-1%	i	-10%	i	25µM*
CC(=O)Nc1ncc(Cc2cccc(Cl)c2)s1	1	-10%	i	-17%	i	-2%
CN(C)c1ccnc2sc(C(=O)NCc3ccccc3)c(N)c12	-6	i	i	13µM*	i	?
COC(=O)NC(=S)Nc1ccc(Oc2ccc(Cl)cc2)c(Cl)c1	-1	-9%[57.5 µM]	i	-10%	i	-9%
N#C/C(=C\c1c(Cl)cccc1Cl)c1nc2ccccc2[nH]1	-2	-11%	i	-46%	i	11µM*
CSc1ccc(/C=C/C(=O)c2cc(C)sc2C)cc1	0	.	.	.	.	.
O=C(O)C(c1c[nH]c2cc(Br)ccc12)N1CCN(c2nsc3ccccc23)CC1 (stereo not given)	2	.	.	.	.	.
Cc1cc(NC(=O)CN2CCN(C(=O)c3c(F)cccc3F)CC2)no1	1	.	.	.	.	.
O=C(COc1ccccc1)Nc1nnc(-c2ccc(Cl)s2)o1	-7	14%	?	18µM*	i	8.9µM*
Cc1nc2ccc(C(=O)NCc3ccccn3)cc2nc1C	2	.	.	.	.	.
CC(C)(C)C(=O)NC(=S)Nc1ccc(C(F)(F)F)cc1	-11	-65%	13µM*	0%	i	20%
CC(C)(C)c1cnnn1-c1ccc(C(=O)CCl)cc1	-5	i	i	-9%	i	8.9µM*
COc1ccc(Cl)cc1NC(=O)CN(c1cccc(C)c1C)S(=O)(=O)c1ccccc1	0	-19%	i	.	22µM*	15%
Cc1sc2nc(CSc3ccccc3)nc(N3CCC(C(N)=O)CC3)c2c1C	1	-32%	i	-2%	?	9%
CCc1c(-c2ccccc2)nc2ccccc2c1C(=O)NCCc1ccccc1	-9	-23%	i	.	i	33%
O=C(/C=C/N1CCCCC1)c1ccc(Br)cc1	14	.	.	.	.	.
COCc1cccc(-c2csc(C(O)c3ccc(F)c(F)c3)n2)c1 (stereo not given)	0	-18%	i	?	i	20µM*
Cc1cccc2nc(-c3c(-c4ccc(Br)cc4)n(C)c(=O)n(C)c3=O)cn12	17	.	.	.	.	.
O=C(CCCl)Nc1nc2c(s1)CCc1ccccc1-2	15	-25%	i	15%	i	22µM*
O=c1[nH]c(SCc2ccc(F)cc2)nc2c1cnn2CCO	3	.	.	.	.	.
COC(=O)c1ccc(C)c(NS(=O)(=O)c2c(C)nn(C)c2C)c1	-17	.	.	.	.	.
Fc1ccc(/C=N/Nc2ccccc2)cc1F	0	.	.	.	.	.
CC(C)Cc1ccc(CN2C(C(C)C)C(=O)N(Cc3cn(CCC4OCCO4)nn3)CCS2(=O)=O)cc1 (stereo not given)	4	-17%	i	8%	?	11µM*
CC(=O)Nc1cccc(-c2nc3cc(C)cc(C)c3o2)c1	-6	.	.	.	.	.
CCC(=O)N(CC)c1nc(-c2ccc(OC)cc2)cs1	1	i	i	-23%	i	5µM*
O=C(Nc1ccccc1-c1ccccc1)c1ccc(Br)o1	-4	-6%[57.5 µM]	i	-12%	i	22µM*

Source: PubChem
